Screens: PubChem, several laboratories
UHRF1 MBD2 ctr = blocks human UHRF1 binding to methylated DNA; inhibition, % at 4.4 µM; 370,000 tested, 0.75% active; AID 687016; UHRF1 binding to methylated oligo, TR-FRET; in the data active means inhibition above about 21%;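 further: UHRF1 SRA domain binding a hemimethylated CpG hairpin DNA probe; 0% = median of test compound wells and 100% = reference inhibitor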
Target sequence (Q96T88 whole entry, looked up, the tested form may be a part): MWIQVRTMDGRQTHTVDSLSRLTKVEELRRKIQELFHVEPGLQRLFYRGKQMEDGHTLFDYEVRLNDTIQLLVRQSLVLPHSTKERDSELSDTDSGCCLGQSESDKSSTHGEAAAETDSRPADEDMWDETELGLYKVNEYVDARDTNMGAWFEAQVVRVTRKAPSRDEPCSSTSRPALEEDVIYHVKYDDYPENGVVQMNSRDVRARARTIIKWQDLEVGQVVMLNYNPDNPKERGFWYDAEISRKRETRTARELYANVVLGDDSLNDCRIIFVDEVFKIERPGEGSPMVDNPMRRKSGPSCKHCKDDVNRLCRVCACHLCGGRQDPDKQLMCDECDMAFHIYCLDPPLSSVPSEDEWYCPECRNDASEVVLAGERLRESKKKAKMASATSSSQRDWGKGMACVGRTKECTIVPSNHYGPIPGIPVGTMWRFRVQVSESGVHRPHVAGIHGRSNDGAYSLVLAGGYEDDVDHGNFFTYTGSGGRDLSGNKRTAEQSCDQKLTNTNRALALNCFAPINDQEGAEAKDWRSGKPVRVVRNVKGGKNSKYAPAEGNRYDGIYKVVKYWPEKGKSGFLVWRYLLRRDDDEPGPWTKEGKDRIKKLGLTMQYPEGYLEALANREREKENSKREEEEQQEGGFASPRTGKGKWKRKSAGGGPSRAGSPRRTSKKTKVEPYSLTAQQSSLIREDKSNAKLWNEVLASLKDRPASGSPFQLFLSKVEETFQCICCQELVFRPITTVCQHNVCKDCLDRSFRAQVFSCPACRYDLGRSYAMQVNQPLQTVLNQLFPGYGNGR
PG9 Ab binder = small molecules binding HIV-1 gp120 antibody PG9 | TR-FRET gp120-PG9 antibody binding | inhibition, % at 6.7 µM | 360,000 tested, 0.43% active | AID 624416; in the data active means inhibition above about 8.5%
DNMT1 inh = blocks human DNA methyltransferase DNMT1. AID 588458. DNMT1 molecular beacon, Hinp1I cleavage, fluorescence. 360,000 tested, 0.83% active. inhibition (reported as % activation of signal), % at 10 µM. P26358; in the data active means inhibition above about 50%
rCAG binder = binds r(CAG) RNA repeats; r(CAG) RNA repeat, TO-PRO-1 dye displacement fluorescence; inhibition, % at 3 µM; 370,000 tested, 1.3% active;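 active means inhibition above the plate cutoff, the mean of all test compounds on that plate plus 3 SD, cut at about 35% in these data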;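 further: 0% = DMSO alone and 100% = 100 µM mitoxantrone as full dye displacement; higher means more dye released from RNA so lower well fluorescence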
MBD2 inh = inhibitors of human MBD2 binding to methylated oligonucleotide; TR-FRET; 370,000 tested, 0.31% active; inhibition, % at 4.4 µM; in the data active means inhibition above about 13%
LEDGF integ inh = blocks HIV-1 LEDGF/p75-dependent DNA integration; TR-FRET IN-LEDGF/p75 DNA integration, Eu/Cy5; inhibition, % at 3.7 µM; 370,000 tested, 0.64% active; AID 743269;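 active means inhibition above the screen-wide mean plus 3 SD, cut at about 13% in these data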;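 further: signal is the Cy5 over europium emission ratio at 671 and 618 nm; 0% = plate median of compound wells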
IN multimer act = HIV-1 integrase multimerization activation, counter-screen; shares compounds with LEDGF integ inh; TR-FRET HIV-1 integrase multimerization, biochemical; activation, % at 7.7 µM; 2,000 tested, 17% active; AID 1053131; in the data active means activation above about 8.9%
TR-FRET interf = TR-FRET optical interference, LEDGF/p75 integration counter-screen; shares compounds with LEDGF integ inh; TR-FRET optical interference counterscreen, HIV-1 IN multimerization; inhibition, % at 7.7 µM; 2,000 tested, under 10 active; AID 1053135;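 active means inhibition above the mean over all tested compounds plus 3 SD, which no compound reached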;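 further: 0% = integrase with antibodies and DMSO and 100% = antibodies without integrase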
LEDGF integ conf = LEDGF/p75-dependent HIV-1 integration inhibition, confirmation. AID 1053136. inhibition, % at 3.7 µM. TR-FRET LEDGF/p75-dependent HIV-1 integration, biochemical. shares compounds with LEDGF integ inh. 2,000 tested, 36% active; in the data active means inhibition above about 14%
An asterisk follows results filed as active. Hits are enriched below; roughly 3.5% of the tested compounds scored in any of these assays.

Screening C[n+]1c2cc(N)ccc2cc2ccc(N)cc21 returned UHRF1 MBD2 ctr -321.6, PG9 Ab binder -8.0, DNMT1 inh active, rCAG binder -75.1, MBD2 inh -0.1, LEDGF integ inh 40.5*, IN multimer act 19.5*, TR-FRET interf -69.5 and LEDGF integ conf 45.2*.
O=C(COC(=O)c1n[nH]c(=O)c2ccccc12)Nc1ccccc1F was read as UHRF1 MBD2 ctr -0.9, PG9 Ab binder -0.2, DNMT1 inh 0.5, rCAG binder 2.0, MBD2 inh -2.9, LEDGF integ inh 14.3*, IN multimer act 0.3, TR-FRET interf -1.7 and LEDGF integ conf -1.2.
Screening CC(=O)Nc1ccc(C(/C=C/c2ccccc2)Cc2ccccc2)cc1 (configuration not stated) returned UHRF1 MBD2 ctr -1.4, rCAG binder 7.2, MBD2 inh 0.4 and LEDGF integ inh -2.8.
For Cc1nn(CCCC(=O)Nc2sc3c(c2C#N)CCC3)c(C)c1[N+](=O)[O-] the results were UHRF1 MBD2 ctr 1.3, PG9 Ab binder -0.8, DNMT1 inh -2.7, rCAG binder 3.0, MBD2 inh -1.4, LEDGF integ inh 18.3*, IN multimer act -1.4, TR-FRET interf 4.8 and LEDGF integ conf -0.9.
For Cn1c(SCC(=O)Nc2nccs2)nnc1-c1ccc(S(=O)(=O)N2CCCC2)cc1 the results were UHRF1 MBD2 ctr -0.9, PG9 Ab binder -1.5, DNMT1 inh 1.6, rCAG binder -3.8, MBD2 inh 0.7 and LEDGF integ inh -3.5.
CCc1nnc(N/N=C/c2ccccc2F)n1N was read as UHRF1 MBD2 ctr 8.0, PG9 Ab binder 0.1, DNMT1 inh -2.7, rCAG binder -2.1, MBD2 inh 1.0, LEDGF integ inh 58.3*, IN multimer act -0.5, TR-FRET interf 1.6 and LEDGF integ conf 0.1.
CC(C)[C@H](NC(=O)CC1CCCC1)C(=O)N1CCC[C@H]1C(=O)NCc1ccccc1 was read as UHRF1 MBD2 ctr 3.1, PG9 Ab binder 0.5, rCAG binder 1.1, MBD2 inh 1.2 and LEDGF integ inh 0.0.
For CCOC(=O)C1CCCN(Cc2ccccc2Cl)C1 (configuration not stated) the results were UHRF1 MBD2 ctr -3.3, PG9 Ab binder 0.4, DNMT1 inh 2.1, rCAG binder -7.2, MBD2 inh 0.3, LEDGF integ inh 15.7*, IN multimer act -2.4, TR-FRET interf 11.9 and LEDGF integ conf 1.7.
Screening CC(C)[C@@H]1Cc2[nH]n(C)c(=O)c2[C@H](c2ccc(F)cc2)O1 returned UHRF1 MBD2 ctr -5.4, PG9 Ab binder 2.4, rCAG binder -0.9, MBD2 inh -6.2, LEDGF integ inh 87.2*, IN multimer act 0.4, TR-FRET interf -2.1 and LEDGF integ conf -9.0.
For COc1ccc(-c2csc(C(O)c3ccc(F)c(OC)c3)n2)cc1 (configuration not stated) the results were UHRF1 MBD2 ctr 0.1, PG9 Ab binder 1.6, DNMT1 inh -2.8, rCAG binder 0.3, MBD2 inh 1.8 and LEDGF integ inh -3.9.
For CSC1=NC2C(N1)N(C)C(=O)N2C (configuration not stated) the results were UHRF1 MBD2 ctr -0.9, PG9 Ab binder 0.7, DNMT1 inh 1.5, rCAG binder -0.2, MBD2 inh 1.4, LEDGF integ inh 35.3*, IN multimer act -0.3, TR-FRET interf 1.7 and LEDGF integ conf -2.2.
COc1cccc(/C=N/Nc2nnc(C)n2N)c1OCc1ccccc1Cl was read as UHRF1 MBD2 ctr 3.6, PG9 Ab binder -2.4, DNMT1 inh 0.4, rCAG binder 1.1, MBD2 inh -5.0, LEDGF integ inh 40.7*, IN multimer act 0.5, TR-FRET interf -2.6 and LEDGF integ conf -3.1.
For Cc1nc(N2CCN(c3ccccn3)CC2)c2c(C)c(C(=O)N3CCN(c4cccc(Cl)c4)CC3)sc2n1 the results were UHRF1 MBD2 ctr 0.5, PG9 Ab binder 2.6, DNMT1 inh -6.7, rCAG binder 2.5, MBD2 inh 0.5 and LEDGF integ inh -5.2.
For COc1ccc2oc(C(=O)Nc3ccccn3)c(C)c2c1 the results were UHRF1 MBD2 ctr -1.7, PG9 Ab binder -0.8, DNMT1 inh -5.4, rCAG binder 5.4, MBD2 inh -5.1 and LEDGF integ inh 4.5.
CCOC(=O)CC(=O)CSc1nc(-c2ccccc2)cc(-c2ccccc2)c1C#N was read as UHRF1 MBD2 ctr -0.5, PG9 Ab binder -1.8, DNMT1 inh 5.1, rCAG binder 10.5, MBD2 inh 0.6 and LEDGF integ inh -0.1.
For Oc1ccc(/C=N/NC(=S)Nc2cccnc2)cc1O the results were UHRF1 MBD2 ctr -1.5, PG9 Ab binder -5.4, DNMT1 inh 5.1, rCAG binder 2.9, MBD2 inh -9.2, LEDGF integ inh 21.1*, IN multimer act 18.4*, TR-FRET interf -65.7 and LEDGF integ conf 33.6*.
`COc1cc2c(cc1OC)C(C1(O)CCCCC1)NCC2` (configuration not stated) gave UHRF1 MBD2 ctr -2.1, PG9 Ab binder -0.8, DNMT1 inh -1.1, rCAG binder -5.4, MBD2 inh -4.0, LEDGF integ inh 14.2*, IN multimer act 0.8, TR-FRET interf -2.8 and LEDGF integ conf -11.8.
For O=C1C2CC=CCC2C(=O)N1c1ccc(NCCc2cccc(F)c2)c([N+](=O)[O-])c1 (configuration not stated) the results were UHRF1 MBD2 ctr 3.3, PG9 Ab binder -0.7, DNMT1 inh -2.1, rCAG binder -0.2, MBD2 inh 3.0, LEDGF integ inh 14.5*, IN multimer act 0.5, TR-FRET interf -2.5 and LEDGF integ conf -8.0.
O=C(CN1CCN(S(=O)(=O)c2ccc(Cl)cc2)CC1)NC1CC1 was read as UHRF1 MBD2 ctr -0.4, PG9 Ab binder -1.9, DNMT1 inh -0.5, rCAG binder -1.9, MBD2 inh -0.1, LEDGF integ inh 33.9*, IN multimer act -0.4, TR-FRET interf 2.1 and LEDGF integ conf -3.0.
COc1ccccc1CNC(=O)CSc1nc2c(oc3ccccc32)c(=O)n1CC1CCCO1 (configuration not stated) was read as UHRF1 MBD2 ctr 1.9, PG9 Ab binder -0.6, DNMT1 inh 2.9, rCAG binder 1.2, MBD2 inh 2.6 and LEDGF integ inh 3.4.
`O=S(=O)(c1ccc(NC(=S)N/N=C/c2ccc(O)c(O)c2)cc1)N1CCOCC1` gave UHRF1 MBD2 ctr 11.7, PG9 Ab binder -1.4, DNMT1 inh 2.4, rCAG binder 19.2, MBD2 inh 0.2, LEDGF integ inh 17.9*, IN multimer act 1.3, TR-FRET interf -6.4 and LEDGF integ conf 14.1*.
